UBC9 SUMO inh = SUMOylation inhibition; inhibition, % at 35 µM; 0.36% of 290,000 active; P63279; AID 2006; HTRF SUMOylation assay, SAE1/SAE2 + UBC9, in vitro; in the data active = inhibition above about 50%, passing the limit was not always enough
MLLE-PAM2 inh = blocks PAM2 peptide binding to the PABP1 MLLE domain; AID 588489; GST-MLLE / FITC-PAM2 fluorescence polarization; 0.36% of 360,000 active; inhibition, % at 20 µM; in the data active = inhibition above about 35%, passing the limit was not always enough
Target sequence (P11940 whole entry, looked up, the tested form may be a part): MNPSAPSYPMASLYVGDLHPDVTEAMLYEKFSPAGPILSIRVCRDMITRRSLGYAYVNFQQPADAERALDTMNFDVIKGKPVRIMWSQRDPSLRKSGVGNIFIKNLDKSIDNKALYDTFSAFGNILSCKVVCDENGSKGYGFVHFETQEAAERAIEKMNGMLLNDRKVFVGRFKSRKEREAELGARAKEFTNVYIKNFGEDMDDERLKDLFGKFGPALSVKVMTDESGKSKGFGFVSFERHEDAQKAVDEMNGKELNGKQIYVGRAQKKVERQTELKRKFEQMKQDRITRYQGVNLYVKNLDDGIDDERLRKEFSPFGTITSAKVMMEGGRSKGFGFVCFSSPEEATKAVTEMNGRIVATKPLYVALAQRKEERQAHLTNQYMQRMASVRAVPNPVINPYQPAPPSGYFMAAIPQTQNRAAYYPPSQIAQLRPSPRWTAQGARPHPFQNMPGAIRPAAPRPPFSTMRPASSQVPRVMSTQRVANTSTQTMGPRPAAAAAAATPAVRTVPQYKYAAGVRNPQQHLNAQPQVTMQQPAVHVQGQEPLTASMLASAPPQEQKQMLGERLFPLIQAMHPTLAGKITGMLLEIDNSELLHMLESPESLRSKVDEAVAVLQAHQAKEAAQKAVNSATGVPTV
eIF4H FP inh = inhibitors of RNA binding by human eIF4H | 0.94% of 290,000 active | eIF4H fluorescence polarization binding assay | inhibition, % at 35 µM;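 note: calls also rest on retests at 20 µM and on dose response follow-up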
ALR H2O2 inh = inhibitors of human sulfhydryl oxidase ALR | inhibition, % (test concentration not listed) | 3.8% of 290,000 active | P55789 | AID 485317 | purified ALR, DTT oxidation, H2O2 HRP-luminol luminescence;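 active = mean replicate inhibition above about 79%, with every replicate also reaching it, limit read from the data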
PABP polyA inh = blocks human PABP binding to poly(A) RNA; P11940; fluorescence polarization; inhibition, % at 35 µM; 1% of 290,000 active; AID 2014;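 note: calls also rest on retests at 20 µM and on dose response follow-up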
Efflux pump mplx = blocks antifungal efflux pumps in multiplex yeast assay; S. cerevisiae Candida pump triplex, Nile Red efflux; inhibition, % at 10 µM; 0.44% of 330,000 active; AID 485275;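 active = plate passing quality check with inhibition over a set limit, or well fluorescence over plate mean plus 4 SD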;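 note: Nile Red retained in pooled yeast measured as flow cytometry median fluorescence; higher means more Nile Red kept so more efflux inhibition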
Hits are given with their value; – = inactive; ? = inconclusive; · = not tested or not shown. Hits are enriched below; roughly 4.7% of the tested compounds scored in any of these assays. Unless noted, the rule behind the calls is not given here.

SMILES	UBC9 SUMO inh	MLLE-PAM2 inh	eIF4H FP inh	ALR H2O2 inh	PABP polyA inh	Efflux pump mplx
O=C(NC(=S)NC12CC3CC(CC(C3)C1)C2)c1ccc(F)cc1	·	–	·	·	·	–
Cc1ccc(NC(=O)C2CCCN(S(=O)(=O)c3cnc[nH]3)C2)cc1F (configuration not stated)	–	–	–	–	–	–
O=C(Cc1ccccc1F)Nc1ccccc1N1CCCC1	–	–	–	98.2	–	–
Cc1cccc(NC(=O)CC(C)(C)C)c1	–	–	–	–	–	–
O=C(NCc1ccccc1)c1cc(C2COCCN2C(=O)C2CC2)on1 (configuration not stated)	·	–	·	·	·	·
Cc1ccc(C(=O)C[n+]2cc(-c3ccc(C)cc3)n3c2CCCCC3)cc1	–	–	–	–	–	–
O=C(CCN1C(=O)c2ccccc2S1(=O)=O)N1CCN(c2ccccc2)CC1	–	–	–	88	–	–
COc1ccc(-c2csc(NC(=O)COC(=O)C3=COCCO3)n2)cc1	–	–	–	–	–	–
COc1ccc2c(c1)c(=O)oc1c(C)c(OCc3cc(C(=O)O)oc3C)ccc12	70	–	–	–	8.0	–
CC(C)CN1CCN(Cc2ccc(CN3CCCCC3)s2)CC1CCO (configuration not stated)	–	–	62.7	–	10.2	–
O=C(NC(=S)Nc1ccc(CN2CCCCC2)cc1)c1ccco1	–	36.2	–	–	–	–
CCN(CCNC(=O)C1CCN(S(C)(=O)=O)CC1)c1ccccc1	–	–	–	99	–	–
S=c1[nH]nc(-c2c[nH]c3ccccc23)o1	–	–	–	97.9	–	–
O=C(N/N=C/c1ccc[nH]1)c1cc2ccccc2cc1O	–	–	76	·	–	–
COc1ccc(-c2csc(C(C)(NC(C)=O)c3ccccc3)n2)cc1 (configuration not stated)	·	–	·	·	·	·
Cc1ccc2nc(NCc3ccco3)c(C=NCc3ccco3)c(=O)n2c1	–	–	68	–	86	–
O=C(CNCC1CCCO1)Nc1ccccc1N1CCCCCC1 (configuration not stated)	–	–	–	98.5	–	–
CC(Cl)C(=O)Nc1ncc(C(F)(F)F)cc1Cl (configuration not stated)	–	–	–	–	–	–
Cc1nnc(SCC(=O)c2c(N)n(C)c(=O)n(C)c2=O)n1Cc1ccccc1	–	–	–	–	–	–
Cn1c(SCC(=O)Nc2ccc3[nH]c(=O)[nH]c3c2)nnc1-c1ccc(F)cc1	–	–	–	99.0	–	–
O=C1CSC(=S)N1/N=C/c1cc(Br)ccc1O	–	·	–	97.6	–	–
CC(=O)N1c2ccc(S(=O)(=O)N3CCC(C(=O)N4CCN(c5ccc(Cl)cc5)CC4)CC3)cc2CC1C (configuration not stated)	–	–	–	–	–	–
COC(=O)c1c(NC(=O)CN2CCN(Cc3ccc4c(c3)OCO4)CC2)sc(C)c1C	–	–	–	97	–	–
CCCCNc1ncnc2[nH]ncc12	·	–	·	·	·	·
CCc1ccc(NC(=O)CCCN2C(=O)C3CC=CCC3C2=O)cc1 (configuration not stated)	–	–	–	–	–	–
SMILES	UBC9 SUMO inh	MLLE-PAM2 inh	eIF4H FP inh	ALR H2O2 inh	PABP polyA inh	Efflux pump mplx
CC(C)c1nc(SCC(=O)c2ccc(F)cc2)c2ccccc2n1	–	37	–	99	–	–
COc1ccc(S(=O)(=O)c2c(O)cc(C)c(NS(=O)(=O)c3ccccc3)c2C)cc1	–	–	–	–	–	–
Cc1ccccc1C(=O)Nc1ccc(C(=O)N/N=C/c2ccncc2)cc1	–	–	–	–	–	–
CCOC(=O)C(C)Sc1ncnc2c1nnn2-c1ccc(F)cc1 (configuration not stated)	–	–	–	96	–	–
O=C(O)C(Cc1ccccc1[N+](=O)[O-])N1C(=O)c2ccccc2C1=O (configuration not stated)	·	–	·	·	·	·
Cc1noc2ncnc(Sc3ccc(Br)cc3)c12	–	–	–	99	–	–
Cc1ccc(N(CC2=NCCN2)c2cccc(O)c2)cc1	–	–	–	98	–	–
CCOC(=O)c1ccccc1NC(=O)c1ccc2nc[nH]c2c1	–	–	–	·	–	–
CCOC(=O)SC1=N/C(=C\c2ccc(N(C)C)cc2)C(=O)S1	–	–	111	84	116	–
CCC(=O)N1CCc2cc(S(=O)(=O)NCCC(=O)N3CCN(c4cccc(C)c4)C(C)C3)ccc21 (configuration not stated)	–	–	–	97.6	–	–
Cc1ccccc1-n1c(SCC(=O)NC2CC2)nc2ccccc2c1=O	·	–	·	·	·	·
CCOC(=O)c1c(C)oc2c1c1c(c3ccccc32)OCN(CCCC(=O)O)C1	–	–	–	91	–	–
CC(=O)C(=Cc1cc(C)n(-c2ccccc2)c1C)C(C)=O	–	–	54	–	7.4	–
COc1cc(C(=O)N2CCN(c3cccc(C)c3C)CC2)cc(OC)c1OC	–	–	–	–	–	–
CCN(CC)c1ccc2nc3ccccc3[n+](CC)c2c1	–	–	–	–	71.8	–
O=C(CC1C(=O)NCCN1C(=O)c1ccccc1)Nc1cc(Cl)ccc1Cl (configuration not stated)	–	–	–	–	–	–
O=C(NC(=O)c1cc([N+](=O)[O-])ccc1Cl)C1=C(N2CCCC2)COC1=O	·	–	·	–	·	–
Cc1csc(NC(=O)CSc2nccn2C)n1	–	–	–	96	–	–
CCS(=O)(=O)Nc1ccc(-c2cc(-c3ccccc3)c3cc(C)ccc3n2)cc1	–	–	–	89.2	–	–
COc1cc(/C=N/NC(=O)CCC(=O)NC2CCCCC2)ccc1C	–	–	–	–	–	–
CCOC(=O)C1(C)CCN1C(=O)c1cc(OC)ccc1Br (configuration not stated)	·	–	·	·	·	·
NC(=O)SCC(=O)Nc1ccccc1C(=O)O	–	–	–	94	–	–
CC(C)(C)CC(=O)Nc1ccc(Nc2ccccc2)cc1	–	–	–	99	–	–
Cc1ccc(CNC(=O)C2CN(S(C)(=O)=O)c3cc(Cl)ccc3O2)cc1 (configuration not stated)	–	–	–	–	–	–
COc1cc(/C=N\Nc2ccc([N+](=O)[O-])cc2)ccc1OCC(=O)Nc1ccc(C)c(C)c1	–	–	?	·	55	·
SMILES	UBC9 SUMO inh	MLLE-PAM2 inh	eIF4H FP inh	ALR H2O2 inh	PABP polyA inh	Efflux pump mplx
Cc1ccc(C(=O)O)cc1-c1ccc(/C=C2/NC(=O)N(c3ccccc3)C2=O)o1	–	–	79	–	79	–
CC1(C)CC(=O)C2=C(C1)Nc1ccccc1NC2c1ccc2c(c1)OCO2 (configuration not stated)	–	–	–	99	–	–
CC1(C)Cc2c(sc(NC(=S)NC(=O)c3ccccc3)c2C(=O)O)CO1	–	–	–	99	–	–
Cc1cccn2c(=O)c3cc(C(=O)NCCCn4ccnc4)n(C)c3nc12	–	–	91	·	67	–
CC(/C=C/c1ccc(O)cc1)=NNc1ccccc1	·	–	·	·	·	·
O=C(Nc1ccc(-c2nc3ccccc3[nH]2)cc1)c1cccc(N2C(=O)CCC2=O)c1	65	–	–	·	–	–

Assay outcomes from PubChem BioAssay.
